19 compounds from PubChem BioAssay (Tox21) can be followed below.

The structures appear in SMILES notation. Inconclusive results are not listed. The source made the active and inactive calls. Calls follow the shape of the dose curve; as a rule, active = well fitted curve in the direction sought with a large enough effect in the repeat runs; inconclusive = weak or mixed curves; inactive = no such curve, though single readings can be large; an effect the other way counts as inactive or inconclusive.

Assay [1] in a line: A CellTox Green Cytotoxicity Assay to monitor cytotoxicity in HepG2 cells - 0 hour (AID 1224882). Also: nearly all actives have a fitted effect of over 35% in size. In outline:
(§1)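 First, HepG2 cells (600/well) mixed with reagent were plated; second, after 5 h at 37 C they received compounds via pintool; third, fluorescence was measured at 0 h through 40 h at 8 h intervals.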

A short description of assay [2]: A CellTox Green Cytotoxicity Assay to monitor cytotoxicity in HepG2 cells - 32 hour (AID 1224883). Also: nearly all actives have a fitted effect of over 50% in size. Also: potency is read from the fitted curve at half-maximal effect. The essentials:
as §1

Assay [3] in a line: A CellTox Green Cytotoxicity Assay to monitor cytotoxicity in HEK293 cells - 8 hour (AID 1224884). Also: nearly all actives have a fitted effect of over 35% in size. The essentials:
(§2)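 Dead-cell fluorescence measured kinetically: asymmetric cyanine dye, HEK293, 600 cells/well, 5 h settle, 23 nL cpd/DMSO, 37 C, reads 0–40 h every 8 h.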

Assay [4] in a line: qHTS RealTime-Glo MT Cell Viability Assay in HepG2 cells - 16 hour (AID 1224885). Also: nearly all actives have a fitted effect of over 50% in size. In outline: (§3)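 Luminescence read-out: viable HepG2 cells reduce a prosubstrate to a NanoLuc substrate, giving a signal proportional to live cell number. Reads taken at 0, 8, 16, 24, 32 and 40 h of compound exposure at 37 C.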
(In general: qHTS replaces the single test concentration by a dilution series.)

Assay [5] is described as follows: qHTS RealTime-Glo MT Cell Viability Assay in HEK293 cells - 24 hour (AID 1224886). Also: nearly all actives have a fitted effect of over 50% in size. Also: potency is read from the fitted curve at half-maximal effect. In outline:
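Nonlytic real-time viability readout: viable cells convert prosubstrate to NanoLuc substrate, giving luminescence proportional to live cell number. HEK293, 600 cells/well, compound added after 5 h, continuous culture at 37 C.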

A short description of assay [6]: qHTS RealTime-Glo MT Cell Viability Assay in HEK293 cells - 8 hour (AID 1224887). Also: top concentration of the series differs between compounds; nearly all actives have a fitted effect of over 50% in size. The essentials: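 600 HEK293 cells per well, dispensed already mixed with RealTime-Glo MT reagents. Compound dosing came 5 h later. The same wells were read for luminescence at 0, 8, 16, 24, 32 and 40 h of exposure at 37 C.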
A short description of assay [7]: qHTS RealTime-Glo MT Cell Viability Assay in HepG2 cells - 0 hour (AID 1224889). Also: nearly all actives have a fitted effect of over 50% in size. The essentials: as §3
The nature of assay [8]: A CellTox Green Cytotoxicity Assay to monitor cytotoxicity in HepG2 cells - 8 hour (AID 1224890). Also: nearly all actives have a fitted effect of over 45% in size. The essentials:
as §1

Assay [9] is described as follows: qHTS assay to identify small molecule antagonists of the estrogen receptor alpha (ER-alpha) signaling pathway using the BG1 cell line in the presence of 0.1 nM 17-beta-estradiol - cell viability counter screen (AID 1259241). Also: nearly all actives have a fitted effect of over 40% in size. In outline:
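CellTiter-Fluor read (30 min, 37C) on ER-alpha/ERE-luc VM7Luc4E2 cells; 22 hr compound treatment; agonist 0.1 nM E2 final; same-well multiplex.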

Assay [10] in a line: A CellTox Green Cytotoxicity Assay to monitor cytotoxicity in HEK293 cells - 16 hour (AID 1224888). Also: nearly all actives have a fitted effect of over 35% in size. The essentials: as §2

`OCCSCSCCO`: the result in [1] and in assay [9] was inactive. Besides, the Potency result in [2], in [3], in [4], in [5], in assay [6] and in [7] was “inactive” throughout. Further, the Potency result in assay [8] is “inactive”.

Regarding `O=[N+]([O-])c1ccc(CBr)cc1`, the call in assay [1] and in assay [9] was inactive. Moreover, the Potency entry in assay [2], in assay [3], in assay [4], in assay [5], in assay [6] and in assay [10] was “inactive” each time. Further, in [7], the Potency result is “inactive”.

With `CCCCOP(=O)(O)OCCCC`, the compound was called inactive in assay [1] and in [9]. Moreover, the Potency result in [2], in assay [3], in assay [4], in assay [5], in [6] and in [10] was “inactive” each time. For the same compound, the Potency result in assay [7] is “inactive”.

Take `CC(C)COP(=O)(OCC(C)C)OCC(C)C`: the outcome in assay [1] and in [9] was inactive. Further, the Potency result in assay [2], in assay [3], in [4], in [5], in [6] and in assay [7] was “inactive” each time. For the same compound, the Potency result in assay [8] is “inactive”.

For the compound `COC(=O)C(c1ccccc1)C1CCCCN1` (configuration not stated), the compound was classed as inactive in [1] and in assay [9]. In addition, the Potency entry in assay [2], in assay [3], in assay [4], in assay [5], in [6] and in assay [10] was “inactive” each time. For the same compound, the Potency result in assay [7] was “inactive”.

In the case of `CCCSC(=O)N(CCC)CCC`, the call in [1] and in [9] was inactive. In addition, the Potency result in assay [2], in assay [3], in [4], in [5], in assay [6] and in [10] was “inactive” each time. Besides, in assay [7], the Potency entry is “inactive”.

As for `OC(c1ccccc1)(c1ccccc1)C1CCNCC1`, the compound was called inactive in assay [1] and in assay [9]. Moreover, the Potency result in assay [2], in assay [3], in assay [4], in [5], in assay [6] and in assay [10] was “inactive” each time. Further, in assay [7], the Potency result is “inactive”.

On to `CCOP(=S)(OCC)Oc1nc(Cl)n(C(C)C)n1`, for which the compound was classed as inactive in [1] and in assay [9]. Moreover, the Potency entry in assay [2], in assay [3], in [4], in assay [5], in assay [6] and in assay [10] was “inactive” each time. The Potency result in [7] is “inactive”.

As for `O=C1CN2CCOC2(c2ccccc2Cl)c2cc(Cl)ccc2N1` (configuration not stated), the outcome in [1] and in assay [9] was inactive. In addition, the Potency entry in [2], in [3], in assay [4], in [5], in [6] and in [10] was “inactive” in each case. For the same compound, in [7], the Potency result was “inactive”.

Turning to `CCS(=O)(=O)C(C)(C)S(=O)(=O)CC`, the compound was classed as inactive in [1] and in assay [9]. Moreover, the Potency result in assay [2], in [3], in assay [4], in assay [5], in assay [6] and in assay [10] was “inactive” in each case. Further, the Potency entry in assay [7] is “inactive”.

In the case of `CNNC`, the result in assay [1] and in assay [9] was inactive. The Potency entry in [2], in [3], in assay [4], in [5], in [6] and in assay [7] was “inactive” throughout. The Potency result in assay [8] was “inactive”.

On to `O=CNC(N1CCN(C(NC=O)C(Cl)(Cl)Cl)CC1)C(Cl)(Cl)Cl` (configuration not stated), for which the result in assay [1] and in [9] was inactive. Moreover, the Potency entry in [2], in [3], in assay [4], in assay [5], in assay [6] and in assay [7] was “inactive” in each case.

Turning to `CC(C=O)Cc1ccc2c(c1)OCO2` (configuration not stated), the compound was called inactive in assay [1] and in assay [9]. The Potency entry in assay [2], in [3], in [4], in assay [5], in assay [6] and in assay [7] was “inactive” each time.

Take `c1cc[c]([Hg][c]2ccccc2)cc1`: the compound was called inactive in assay [1] and in assay [9]. Besides, the Potency in [2] is 49 µM (active); in assay [5], 34.7 µM (active). In addition, the Potency result in [3], in assay [4], in [7] and in assay [8] was “inactive” throughout.

For the compound `C#C[C@]1(O)C=C[C@H]2[C@@H]3CCC4=CC(=O)CC[C@@H]4[C@H]3CC[C@@]21CC`, the result in [1] and in [9] was inactive. Moreover, the Potency result in [2], in assay [3], in assay [4], in assay [6], in [10] and in assay [7] was “inactive” throughout. Further, the Potency entry in [8] is “inactive”.

`CCNc1nc(NC(C)C)nc(OC)n1`: the call in assay [1] and in assay [9] was inactive. In addition, the Potency result in assay [2], in assay [3], in assay [4], in assay [5], in [6] and in assay [7] was “inactive” in each case.

In the case of `C(CCOCC1CO1)COCC1CO1` (configuration not stated), the outcome in assay [1] and in [9] was inactive. Also, the Potency result in assay [2], in assay [3], in [4], in [5], in assay [6] and in assay [7] was “inactive” throughout. Also, the Potency entry in assay [8] is “inactive”.

In the case of `O=[N+]([O-])c1cc(Cl)c(Cl)c(Cl)c1`, the outcome in assay [1] and in assay [9] was inactive. Moreover, the Potency entry in assay [2], in [3], in [4], in assay [5], in assay [6] and in assay [7] was “inactive” in each case. The Potency entry in [8] is “inactive”.

`CCC(Cl)[N+](=O)[O-]` (configuration not stated): the compound was called inactive in assay [1] and in [9]. Further, the Potency entry in [2], in assay [3], in assay [4], in [5], in assay [6] and in assay [7] was “inactive” each time. Besides, the Potency entry in assay [8] is “inactive”.
